Compounds with a hit are over-represented: about 3.9% of the library has one in this group of screens.
HSP90 inh: HSP90 refolding inhibition in rabbit reticulocyte lysate. luciferase refolding luminescence, 3 h. inhibition, % at 5.6 µM. 0.91% of 290,000 active;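 active means inhibition above the screen-wide mean plus 3 SD, computed separately per campaign, cut at about 16% in these data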;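 further: inhibitors lower the luminescence because luciferase stays unfolded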
aSyn UTR inh: 5' untranslated region of α-synuclein, MLPCN primary screen; alpha-synuclein 5'UTR reporter, inhibitor activity; inhibition, % (tested at 7.5 µM); 0.82% of 300,000 active; AID 1813; in the data active means inhibition above about 60%;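 further: H4 neuroglioblastoma cells stably carrying SNCA 5'UTR luciferase fusion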
HIF-2a block: blocks HIF-2a reporter activity; 786-0 RCC cells HIF-2a reporter, luciferase luminescence, overnight; inhibition, % at 18.8 µM; 0.72% of 360,000 active; AID 624352;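 active means inhibition of the luminescence signal of 40% or more relative to plate controls, in a single-dose primary screen at 18.75 µM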
TROY NFkB inh: blocks TROY-dependent signaling in reporter cells; Q293 LMP1-TROYcd NF-kB luciferase reporter, 4 h; inhibition, % at 10 µM; 0.98% of 360,000 active;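 active means compounds whose plate-normalised and pattern-corrected inhibition of the luciferase reporter signal at the single screening dose is 50% or more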
TRAIL sens C8: sensitizes caspase-8 expressing cells to TRAIL. AID 624354. 1% of 360,000 active. NB7+C8 cells + TRAIL, ATPlite viability luminescence. inhibition (viability loss, TRAIL sensitization), % at 10 µM;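 active means compounds causing at least 50% loss of cell viability in the single-dose screen, relative to plate controls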
TWEAK Fn14 block: inhibitors of TWEAK-Fn14 interaction signaling; TWEAK-stimulated Fn14 reporter cells, luciferase luminescence, 8 h; inhibition, % at 10 µM; 2% of 360,000 active; in the data active means inhibition above about 50%
Mdm2 MdmX conf: Mdm2/MdmX (human) interaction inhibition, confirmed. shares compounds with HIF-2a block. SaOS-2 split-luciferase Mdm2/MdmX complementation, luminescence. inhibition, % at 8 µM. 99% of 740 active;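 active means mean inhibition of the luminescence signal across two replicates at or above 26 percent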
Target sequence (O15151 whole entry, looked up): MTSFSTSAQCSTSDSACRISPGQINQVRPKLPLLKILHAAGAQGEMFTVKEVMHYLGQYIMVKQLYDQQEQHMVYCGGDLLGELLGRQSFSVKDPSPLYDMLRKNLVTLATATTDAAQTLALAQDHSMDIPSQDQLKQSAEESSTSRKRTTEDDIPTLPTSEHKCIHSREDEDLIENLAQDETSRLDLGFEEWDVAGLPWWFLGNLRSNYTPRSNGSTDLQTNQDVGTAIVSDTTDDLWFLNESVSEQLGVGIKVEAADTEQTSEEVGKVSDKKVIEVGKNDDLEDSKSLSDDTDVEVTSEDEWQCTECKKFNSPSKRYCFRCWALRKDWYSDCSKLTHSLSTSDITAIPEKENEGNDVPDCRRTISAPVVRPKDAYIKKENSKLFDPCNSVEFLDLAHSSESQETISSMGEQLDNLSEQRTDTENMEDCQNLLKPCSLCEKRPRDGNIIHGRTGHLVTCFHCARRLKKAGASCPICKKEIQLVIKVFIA
Target sequence (Q00987 whole entry, looked up): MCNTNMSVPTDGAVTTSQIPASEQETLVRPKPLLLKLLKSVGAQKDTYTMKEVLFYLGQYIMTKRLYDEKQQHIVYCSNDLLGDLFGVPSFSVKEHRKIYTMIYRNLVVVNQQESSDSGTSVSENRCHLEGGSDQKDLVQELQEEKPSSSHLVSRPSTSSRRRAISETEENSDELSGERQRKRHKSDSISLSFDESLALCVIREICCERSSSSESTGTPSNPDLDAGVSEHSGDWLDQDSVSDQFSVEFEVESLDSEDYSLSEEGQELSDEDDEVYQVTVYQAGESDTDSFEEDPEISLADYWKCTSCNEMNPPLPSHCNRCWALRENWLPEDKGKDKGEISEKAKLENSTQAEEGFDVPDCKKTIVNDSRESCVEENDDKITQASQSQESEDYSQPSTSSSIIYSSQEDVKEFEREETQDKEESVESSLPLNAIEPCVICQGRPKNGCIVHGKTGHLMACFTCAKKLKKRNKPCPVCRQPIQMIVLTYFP
HIF-2a inh conf: confirmation of HIF-2a inhibitors. shares compounds with HIF-2a block. 786-0 RCC cells, HIF-2a luciferase reporter luminescence, overnight. inhibition, % at 18.8 µM. 56% of 1,800 active. AID 651580;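 active means mean inhibition across four replicates of at least 40 percent at the single tested concentration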
HIF-1a cs: counter-screen for HIF-2a inhibitors: HIF-1a inhibition in MiaPaCa-2 cells. shares compounds with HIF-2a block. MiaPaCa-2 HIF-1a luciferase reporter, desferoxamine, overnight. inhibition, % at 18.8 µM. 72% of 1,800 active. AID 651589;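 active means mean inhibition of the reporter signal across four replicates at the single tested dose of 50% or more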
Hits are given with their value; . = inactive; / = no result shown.

SMILES	HSP90 inh	aSyn UTR inh	HIF-2a block	TROY NFkB inh	TRAIL sens C8	TWEAK Fn14 block	Mdm2 MdmX conf	HIF-2a inh conf	HIF-1a cs
CC1CCc2c(sc(NC(=O)CSc3ncn[nH]3)c2C#N)C1 (stereo not drawn)	.	91	91	.	.	72	/	95	90
CC(C)(C)c1ccc(Cn2nnc3c(=O)[nH]c(C4CCCN(C(=O)c5cccs5)C4)nc32)cc1 (stereo not drawn)	.	.	42.5	.	.	.	/	.	84.1
O=C(Nc1ccc(F)cc1)C(CCc1ccccc1)N1CCN(Cc2c(F)cccc2Cl)CC1 (stereo not drawn)	/	/	.	/	.	/	/	/	/
O=C1CC(=O)N(C2CCCCC2)C(=O)N1c1ccccc1S(=O)(=O)Oc1ccccc1	/	/	.	.	.	.	/	/	/
Cc1cccc(/C=C(\c2nc3ccccc3[nH]2)S(=O)(=O)c2ccccc2)c1	.	.	88	.	.	75	/	92	105
COc1ccc(C(=O)O/N=C(\N)Cc2ccc(Cl)cc2)cc1OC	.	.	61.9	.	94.2	72.1	/	.	.
Cc1cccc(N(C)c2cc(-c3ccc(F)cc3)nc3ccnn23)c1	/	/	.	.	.	.	/	/	/
CC(C)c1cccc(-c2ccc3c(c2)S(=O)(=O)c2cccc(C(=O)NCc4ccccc4)c2C3=O)c1	/	/	.	.	.	.	/	/	/
Cc1c(CCNC=O)cc(C)c2c3c(oc12)CCCC3	/	/	.	.	.	.	/	/	/
O=C(Nc1ccncc1)c1c(Cl)cccc1Cl	.	.	41	.	.	55	/	.	.
COc1ccc(/C=C/C(=O)c2cc(F)ccc2OC(=O)c2ccccc2)cc1OC	.	67	44	.	.	.	/	.	.
O=C(Cn1ncc(Cl)c(Cl)c1=O)N1CCN(Cc2ccccc2)CC1	.	.	96.0	55.5	.	87.1	/	60.7	106.2
COc1ccc(C(=O)c2no[n+]([O-])c2C(=O)c2ccc(OC)cc2)cc1	.	.	65.0	.	93.4	.	/	.	.
O=C(/C=C/Nc1ccc(F)c(F)c1)c1cccs1	.	.	.	.	.	.	/	/	/
NC(=O)c1ccc(NC(=O)Cc2ccc(S(=O)(=O)N3CCCCC3)cc2)cc1	/	/	.	.	.	.	/	/	/
CC(=O)C1CCC2C3CC=C4CC(SC(=N)N)CCC4(C)C3CCC12C (stereo not drawn)	/	/	.	.	.	.	/	/	/
CCS(=O)(=O)c1ncc(Cl)c(C(=O)Nc2ccc(S(=O)(=O)N3CCCC(C)C3)cc2)n1 (stereo not drawn)	.	72.2	88.5	84.6	96.2	95.8	103.2	98.5	105.9
C#CCn1c(S(=O)(=O)Cc2ccc(F)cc2)nc(-c2ccccc2)c1-c1ccccc1	.	.	.	.	.	.	101	/	/
O=C(NCc1ccc(F)c(F)c1)c1cccc2c(-c3cccnc3)coc12	/	/	.	.	.	.	/	/	/
Cc1nc2nc(C(F)(F)F)[nH]c2nc1C	/	/	.	.	.	.	/	/	/
Cc1ccc(S(=O)(=O)ON2C(=O)c3ccccc3C2=O)c(C)c1	.	/	72.4	.	.	.	/	58.8	.
CCCCn1c(O)c2n(c1=O)Cc1ccccc1N=C2c1ccc(C)cc1	/	/	.	.	.	.	/	/	/
CS(=O)(=O)c1ncc(Cl)c(C(=O)Nc2ccc3ccccc3c2)n1	.	.	94.8	64.9	.	81.8	/	97.3	91.5
Cc1c(CCC(=O)N2CCC(C(=O)O)(c3ccccc3)CC2)c(=O)oc2cc3oc4c(c3cc12)CCCC4	.	67	63	.	.	87	/	78	.
Cc1ccccc1Cn1cc(S(=O)(=O)c2ccc(C(C)C)cc2)c(=O)c2cc3c(cc21)OCO3	/	.	.	.	.	.	/	/	/
SMILES	HSP90 inh	aSyn UTR inh	HIF-2a block	TROY NFkB inh	TRAIL sens C8	TWEAK Fn14 block	Mdm2 MdmX conf	HIF-2a inh conf	HIF-1a cs
COC(=O)[C@@]1(Sc2ccc(C)cc2)CC(=O)N(c2ccccc2)[C@@H]1c1ccccc1	/	/	.	.	.	.	/	/	/
CCOC(=O)[C@]12CCCC=C1N(Cc1ccc3c(c1)OCO3)C(=O)[C@H](CC(=O)NCc1ccc(OC)c(OC)c1)C2	/	/	.	.	.	.	/	/	/
COc1ccccc1C(C[N+](=O)[O-])c1c(N)n(C)c(=O)n(C)c1=O (stereo not drawn)	.	.	74	.	.	52	/	56	.
O=C(c1ccc(Cl)cc1)N1CCCCC(Sc2nnc(-c3ccc4c(c3)OCO4)o2)C1=O (stereo not drawn)	30.9	92.0	63.9	57.8	68.7	97.6	/	82.6	67.7
CCOCCn1c(COc2ccc(C)cc2)nc2ccccc21	.	.	.	.	.	.	/	/	/
CN(C)C(=O)/C(C#N)=C\c1cc(Br)c(Sc2ccc(Cl)cc2)o1	.	/	57	.	.	88	/	.	103
Cc1ccc(Nc2c(-c3ccccn3)nc3cc(C)ccn23)cc1	.	.	.	.	.	.	88	/	/
CCOc1ccc(C(=O)/C=C/c2cc(OC)c(OC)c(OC)c2)cc1	.	.	66	.	.	.	/	53	103
Cn1c(Sc2ccc(Br)cc2)c(C=O)c2ccccc21	.	.	.	/	.	55	87	/	/
C[C@H]1C=C(C(=O)NCc2nc3ccccc3[nH]2)O[C@@H](OCc2ccc(CO)cc2)C1	/	.	.	.	.	.	/	/	/
Cc1ccc(NC(=O)CCN2CCCCC2)cc1	.	.	61	69	.	100	/	55	73
COc1ccc2c(c1)-c1c(ssc1=S)C(C)(C)N2	.	.	.	50.5	.	92.3	95.0	/	/
c1ccc(C2=Nn3c(nnc3-c3cccs3)SC2)cc1	.	.	.	.	.	.	/	/	/
Cc1cc2c(cc1C)CSC(c1c(O)ccc3ccccc13)SC2	.	.	79	.	.	75	/	.	99
CC(C)C(=O)N1CCCC1(C)C(=O)N(C)Cc1cccc2ccccc12 (stereo not drawn)	/	/	.	.	.	.	/	/	/
CCc1ccc(C(=O)CCC(=O)Nc2ccc(OC)c(S(=O)(=O)N3CCCCC3)c2)cc1	/	/	.	.	.	.	/	/	/
O=C(/C=C/c1ccc(S(=O)(=O)NCc2ccco2)cc1)NCc1ccccc1Cl	.	.	42	.	.	.	/	.	.
COc1ccc(C(=O)O/N=C(\N)Cc2ccc(Cl)c(Cl)c2)cc1OC	.	.	87.9	.	.	92.4	/	.	.
Cn1c2ccccc2c(=O)c2c(=O)n(-c3ccc(F)cc3)c(-c3cccs3)nc21	.	.	.	.	.	.	/	/	/
COC(=O)N/N=C/c1c(C)c(C(=O)c2ccc(F)cc2)n2ccccc12	.	.	.	.	.	.	/	/	/
CCOC(=O)C(Cc1c[nH]c2cc([N+](=O)[O-])ccc12)(NC(C)=O)C(=O)OCC	/	/	.	.	.	.	/	/	/
O=C(Nc1ccc2ccccc2c1)c1cnccn1	.	.	.	.	.	.	/	/	/
NS(=O)(=O)c1cccc(NC(=O)CSc2n[nH]c(-c3cccs3)n2)c1	/	/	.	.	.	.	/	/	/
